Rows were chosen to be rich in hits. Some 4% of all compounds tested hit in one or more screens of this group.
TRHR enhancer-1: allosteric enhancers of human TRH receptor. P34981. TRHR cells, fluo-8 calcium fluorescence, EC20 TRH enhancement. enhancement, % at 2 µM. actives 0.66% (n = 360,000); in the data active = enhancement above about 30%
Target sequence (P34981 whole entry, looked up): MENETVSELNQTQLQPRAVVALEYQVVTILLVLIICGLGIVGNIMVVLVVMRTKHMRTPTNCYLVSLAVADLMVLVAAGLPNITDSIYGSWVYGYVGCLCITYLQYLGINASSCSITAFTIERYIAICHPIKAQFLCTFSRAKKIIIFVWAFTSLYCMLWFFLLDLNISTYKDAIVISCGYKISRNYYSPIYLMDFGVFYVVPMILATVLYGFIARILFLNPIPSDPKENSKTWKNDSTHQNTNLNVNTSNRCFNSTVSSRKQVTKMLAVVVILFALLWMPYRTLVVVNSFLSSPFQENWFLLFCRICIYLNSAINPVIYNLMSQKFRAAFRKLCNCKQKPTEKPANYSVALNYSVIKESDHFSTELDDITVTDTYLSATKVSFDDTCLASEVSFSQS
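Enhancer read-out: after compound pinning and an initial kinetic agonist-mode read, an EC20 of TRH (10 nM final) was injected and fluo-8 calcium signal (Ex 480/Em 530) followed at 1 s/cycle for 100 cycles in TRHR-expressing cells.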
D1 agonist: activates the human D1 dopamine receptor | activation, % at 2 µM | P21728 | HEK293 T-REx D1 cells, calcium flux, agonist mode | actives 1% (n = 360,000); in the data active = activation above about 30%
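Tetracycline-induced HEK293 TREx D1 cells, force-coupled to calcium signalling, were dye-loaded with a no-wash calcium kit. Compound was pin-added after a 10 s baseline. Fluorescence was read kinetically at 1 cycle/s for 180 s, with calcium rises flagged as agonism.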
TRHR agonist-1: agonists of human TRH receptor; P34981; TRHR cells, calcium flux fluo-8, FDSS agonist mode; activation, % at 2 µM; actives 0.18% (n = 360,000); in the data active = activation above about 30%
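Agonist-mode FDSS calcium read (Ex 480/Em 530, 1 s cycles) in 1536-well TRHR cells with fluo-8 dye, after 10-cycle baseline and 23 nL compound addition; TRH at EC20 (10 nM final) added afterwards for the enhancer phase.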
D1 antag: antagonists of human D1 dopamine receptor. AID 504652. activity change, negative = inhibition, % at 10 µM. actives 3.2% (n = 360,000). P21728. HEK293 TREx D1 cells, calcium flux, dopamine EC80; active compounds read low; in the data active = activity change below about -30%
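Allosteric or orthosteric antagonism assessed as attenuation of the calcium response to EC80 dopamine, added 180 s after compound, in induced HEK293 Trex D1 cells loaded with no-wash calcium dye.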
D1 potentiator: enhances dopamine response at the human D1 receptor | HEK293 TREx D1 cells, calcium flux, dopamine EC20 potentiation | potentiation, % at 10 µM | actives 0.036% (n = 360,000); in the data active = potentiation above about 30%
GRP78 ERSR act: induces the endoplasmic reticulum stress response in human glioma cells; U87-MG GRP78 promoter luciferase reporter, 16 h; Potency, µM, most hits filed as activators; actives 0.02% (n = 420,000); AID 602332; note: series mostly up to about 76 µM; nearly all actives have a fitted effect of over 35% in size
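Stably transfected U87-MG glioma cells carrying a GRP78-based luciferase sensor; 16 h compound incubation. Luminescence end-point read 10 min after Bright-Glo addition at room temperature.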
TRHR enhancer-2: human TRH receptor allosteric enhancement confirmation. shares compounds with TRHR enhancer-1. TRH receptor cell assay, enhancer confirmation qHTS. activity change, negative = inhibition, % at 46.1 µM. 970 tested, under 10 active;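 note: compound effect scored on response to added TRH at EC20 of 10 nM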
TRHR agonist-2: confirmation of human TRH receptor agonists; shares compounds with TRHR enhancer-1; TRHR-expressing cells, agonist activation read-out; Potency, µM (doses to about 46.1 µM), hits mostly activators; actives 8% (n = 970); AID 493078; note: nearly all actives have a fitted effect of over 75% in size
Of the large screens only hits and unclear results are named; the others gave an inactive call (follow-up assays come after a bar, where shown). Unless noted, calls come from the whole dose curve; as a rule, active = well fitted curve in the direction sought with a large enough effect; inconclusive = small, poorly fitted or top-dose-only effect, or another doubt; inactive = no such curve, though single readings can be large; an effect the other way counts as inactive or inconclusive.

O=c1cc(-c2ccccc2)c2cc(Cl)c(O)c(CN3CCOCC3)c2o1	none
CN(C)C(=O)COC(=O)c1ccccc1OCC(=O)Nc1ccc(Br)cc1	none (no result: TRHR enhancer-1, D1 agonist, TRHR agonist-1, D1 antag, D1 potentiator)
Cc1[nH][nH]c(=O)c1C(c1ccc(-c2cccc(Cl)c2)o1)c1c(C)[nH][nH]c1=O	none
NC(=O)c1c(NC(=O)CN2CCOCC2)sc2c1CCC2	TRHR enhancer-1 66.4 | TRHR enhancer-2 inactive | TRHR agonist-2 inactive
COCC(=O)N1CCC(Oc2ccc(C(=O)N3CCCCC3COC)cc2)CC1 (stereo not given)	none
CCCCN1CC(O)=C(c2nc(-c3ccc(Cl)cc3)cs2)C1=N	none
Cc1c(C(=O)NCC2(N3CCCCC3)CCCC2)cnn1-c1nccc(-c2ccccc2F)n1	none (no result: TRHR enhancer-1, D1 agonist, TRHR agonist-1, D1 antag, D1 potentiator)
COc1cccc(CCNc2ncnc3sc(C(=O)N4CCOCC4)c(C)c23)c1	none (no result: TRHR enhancer-1, D1 agonist, TRHR agonist-1, D1 antag, D1 potentiator)
CCN(C(=O)COC(=O)Cc1cccc2ccccc12)C1CCS(=O)(=O)C1 (stereo not given)	none
COc1ccc(-c2cc(C(F)(F)F)nc(SCC(=O)NCc3ccc(F)cc3)n2)cc1	none
CCOC(=O)CSc1ccc2nnc(-c3ccncc3)n2n1	TRHR enhancer-1 52 | TRHR enhancer-2 inactive | TRHR agonist-2 inactive
Cc1ccccc1NC(=O)CSc1nc2ccc(NC(=O)CCc3ccccc3)cc2s1	none
CCN(CC)S(=O)(=O)c1ccc2c(c1)N(CC(=O)Nc1ccc(Cl)cc1)C(=O)C1CCCN21 (stereo not given)	none
c1nc(N2CCNCC2)c2cc(-c3ccc4c(c3)OCO4)ccc2n1	none (no result: TRHR enhancer-1, D1 agonist, TRHR agonist-1, D1 antag, D1 potentiator)
O=S(=O)(NCCNCC=Cc1ccc(Br)cc1)c1cccc2cnccc12	none (no result: TRHR enhancer-1, D1 agonist, TRHR agonist-1, D1 antag, D1 potentiator)
COc1ccc(C(C[N+](=O)[O-])c2c(-c3ccccc3)cc3ccccn23)cc1 (stereo not given)	TRHR enhancer-1 54, GRP78 ERSR act inconclusive | TRHR enhancer-2 inactive | TRHR agonist-2 inactive
O=C(CN1Cc2ccccc2OC(c2ccsc2)C1)NCc1ccc2c(c1)OCO2 (stereo not given)	none (no result: TRHR enhancer-1, D1 agonist, TRHR agonist-1, D1 antag, D1 potentiator)
CCOC(=O)C1(N(CC)CC)Sc2cc(C)ccc2NC1=O (stereo not given)	none
CC(C)CC(CSc1ccc(Br)cc1)N1CCN(CCc2ccccc2)CCC1=O (stereo not given)	none (no result: TRHR enhancer-1, D1 agonist, TRHR agonist-1, D1 antag, D1 potentiator)
COc1ccccc1Nc1nc(-c2cccs2)cs1	TRHR enhancer-1 44.3 | TRHR enhancer-2 inactive | TRHR agonist-2 inactive
COc1cc(/C=C/c2nc3ccccc3s2)cc(OC)c1O	TRHR agonist-1 32.5 | TRHR enhancer-2 inactive | TRHR agonist-2 inconclusive
COc1ccc(CCNc2oc(-c3ccccc3OC)nc2C#N)cc1OC	TRHR enhancer-1 43 | TRHR enhancer-2 inconclusive | TRHR agonist-2 inactive
COc1ccccc1C(=O)Nc1ccnn1C1CCN(C/C=C/c2ccc(F)cc2)CC1	TRHR enhancer-1 46.6, D1 antag -32.3 | TRHR enhancer-2 inactive | TRHR agonist-2 inactive
COc1cc(/C=C/c2cncc(/C=C/c3cc(OC)c(OC)c(OC)c3)c2)cc(OC)c1OC	none (no result: TRHR enhancer-1, D1 agonist, TRHR agonist-1, D1 antag, D1 potentiator)
CN(CCc1cnn(C)c1)C(=O)C1CCC(=O)N(CC2CCCCC2)C1 (stereo not given)	TRHR enhancer-1 65.6 | TRHR enhancer-2 inactive | TRHR agonist-2 inactive
O=c1ccc2cc3c4c(c2o1)CCCN4CCC3	D1 agonist 75.2, TRHR agonist-1 47.4 | TRHR enhancer-2 inconclusive | TRHR agonist-2 20.6µM
COc1cccc(Nc2nnc(-c3cc4ccc(O)cc4oc3=O)s2)c1	D1 agonist 369, TRHR agonist-1 70 (no result: GRP78 ERSR act)
CN1CCS/C1=C/C=C1\SC(=S)N(CC(=O)O)C1=O	D1 agonist 41.9 | TRHR enhancer-2 inactive | TRHR agonist-2 20.6µM
Cc1cc(C)c(NC(=O)Nc2ccc3snnc3c2)c(C)c1	none
O=C1c2ccccc2-c2onc3ccc(N4CCCC4)c1c23	D1 agonist 166.8, TRHR agonist-1 54.3 | TRHR enhancer-2 inactive | TRHR agonist-2 inconclusive
Cc1ccc(S(=O)(=O)Nc2nccs2)cc1[N+](=O)[O-]	none
